DAX1 inh-1 = NR0B1 (DAX1) inhibition | HEK293 Gal4-DAX1 luciferase reporter, luminescence | AID 504766 | inhibition, % at 6.75 µM | 0.99% of 340,000 active;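 active means inhibition above the mean over all tested compounds plus 3 SD, cut at about 4.2% in these data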;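 further: 0% = DAX1-transfected cells with DMSO and 100% = empty-vector control cells with DMSO; inhibition shows as a rise in luminescence from relieved DAX1 repression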
Target sequence (P51843 207-470 limits assumed): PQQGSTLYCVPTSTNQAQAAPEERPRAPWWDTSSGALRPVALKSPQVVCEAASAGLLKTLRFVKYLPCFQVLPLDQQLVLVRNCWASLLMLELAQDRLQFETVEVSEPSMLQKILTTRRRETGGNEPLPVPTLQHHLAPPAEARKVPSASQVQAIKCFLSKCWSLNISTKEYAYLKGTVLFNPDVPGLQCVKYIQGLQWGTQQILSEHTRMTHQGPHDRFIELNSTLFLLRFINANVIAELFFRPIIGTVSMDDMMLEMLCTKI
DAX1 inh-2 = DAX1 (NR0B1) inhibition, primary screen; AID 652010; inhibition, % at 6.8 µM; HEK293T StAR-luciferase reporter, SF-1/DAX-1 repression relief; 1.1% of 370,000 active;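 active means inhibition above the mean over all tested compounds plus 3 SD, cut at about 3.6% in these data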;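 further: 0% = DAX-1 cells with DMSO and 100% = cells lacking DAX-1 with DMSO; higher inhibition means more luminescence from relief of DAX-1 repression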
hgDAF-12 ag = activates the H. glycines DAF-12 receptor ligand-binding domain. HEK293 GAL4-hgDAF12 UAS-luciferase reporter, agonist luminescence; normalized to butyrate control. activation, % at 6.8 µM. 1.8% of 370,000 active. AID 687014;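 active means activation above a cutoff set at the mean of all screened compounds plus 3 SD, cut at about 10% in these data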;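 further: 0% = DMSO wells and 100% = sodium butyrate wells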
ssDAF12 agonist = activators of S. stercoralis DAF-12 nuclear receptor. HEK293 ssDAF-12/GRIP1 lit1-tk-luc reporter, luminescence; % of 3 µM dafachronic acid response. 1% of 370,000 active. activation, % at 6.8 µM;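 active means activation above the mean over all tested compounds plus 3 SD, cut at about 0.9% in these data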;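 further: 0% = DMSO-only wells and 100% = 3 µM delta7-dafachronic acid wells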
hcDAF12 agonist = activates DAF-12 receptor from parasite H. contortus; HEK293 hcDAF-12 lit1-tk-luc reporter, luminescence; 0% DMSO, 100% Δ7-dafachronic acid; activation, % at 6.8 µM; 1.4% of 370,000 active; AID 652067;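 active means activation above the mean of all tested compounds plus 3 SD, cut at about 5.5% in these data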;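 further: 100% = response to 3 µM Δ7-dafachronic acid high control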
* = called active by the depositor; / = no result given. A selection: hits, their analogues and other compounds. The true share with any hit is near 4.1%.

SMILES | DAX1 inh-1 | DAX1 inh-2 | hgDAF-12 ag | ssDAF12 agonist | hcDAF12 agonist
CC(=O)N1CC=C2C(C#N)=C(N)C(C#N)(C#N)C(CCc3ccccc3)C2C1 (centres undefined) | 0.5 | -0.1 | 0.5 | 0.5 | 2.0
Cn1cccc1C(=O)NCCc1ccc(Cl)cc1 | 1.3 | 4.0* | 5.0 | -0.3 | 1.9
CC1C=CC=CCCC=CC=CC=CC=CC(OC2O[C@H](C)[C@@H](O)[C@H](N)[C@@H]2O)CC(O)C(C(=O)O)C(O)CC(=O)CC(O)C(O)CCC(O)CC(O)CC(O)CC(=O)OC(C)C(C)C1O (some centres undefined) | / | -0.6 | 0.7 | -1.2 | -1.2
N#Cc1ccc(CO/N=C/c2ccccc2)cc1 | 0.7 | 0.2 | 7.5 | -0.6 | 1.4
O=C(Cc1cn(Cc2ccccc2)c2ccccc12)Nc1ccc(Nc2cccnc2)cc1 | / | 0.2 | 0.4 | -1.5 | 0.4
COc1ccc(/C=C2\CCc3c2nc2ccccc2c3C(=O)O)cc1OC | -0.3 | 4.3* | 1.2 | -0.4 | 4.4
CCCC(=O)Nc1ccc(C(=O)NN=C(C2CC2)C2CC2)cc1 | 4.5* | -0.4 | 1.3 | -1.1 | -2.1
CN(Cc1nc2ccccc2c(=O)[nH]1)c1ccccc1 | 5.3* | 0.1 | 2.5 | -0.3 | 3.4
O=C(CSc1nc(-c2ccco2)cc(C(F)(F)F)n1)NCCN1CCOCC1 | 6.0* | -0.2 | 0.1 | -1.4 | -1.9
CCC1NC(=O)c2cc3ccccc3cc2-n2c1nc1cc(F)ccc1c2=O (centres undefined) | -0.8 | -0.1 | -3.9 | -0.4 | 0.2
Cc1ccc(NC(=O)N/C=C/c2ccccc2)cc1 | 1.4 | 2.0 | 9.4 | -0.6 | 2.0
CC(C)(C)[C@@H]1/C(=C/C2CC2)N2C(=O)C[C@@H](c3ccccc3)N=C2N1Cc1ccc2c(c1)OCO2 | / | / | -1.3 | -1.7 | -1.9
COc1cc(/C=N/NC(=O)Nc2ccccc2)ccc1OC(C)=O | 1.2 | 1.2 | 12.2* | -0.1 | 2.8
N/C(=N\OC(=O)/C=C/c1ccccc1)c1ccc(Cl)cc1 | / | -0.5 | 3.6 | -0.9 | -1.8
Cc1cccc(OCc2cc(-c3ccccc3)no2)c1C | 2.5 | 0.7 | 3.3 | -0.7 | 1.1
COc1ccc2[nH]cc(C(=O)CCl)c2c1 | -3.7 | -1.8 | -0.1 | -0.9 | 0.0
CC(=O)Nc1ccc(CNc2nc(NC(C)C)nc3cc(-c4ccccc4)sc23)cc1 | / | 1.6 | 2.1 | -0.6 | -1.3
Cc1ccccc1NC(=O)c1ccc2ccccc2c1 | 5.0* | 1.1 | 6.0 | -0.4 | 2.4
CCOC(=O)CSC1=NC(=O)/C(=C\c2ccc(Cl)cc2)S1 | -0.5 | 0.6 | 7.8 | 1.3* | 2.5
O=C(Nc1ccc2c(c1)CN(C(=O)Nc1ccc(F)cc1)CC2)c1ccccn1 | -0.7 | -3.2 | 4.5 | -1.2 | -1.3
O=C(Nc1ccc2c(c1)OCO2)c1cc(C2CCCCN2C(=O)CCc2ccccc2)on1 (centres undefined) | / | -1.2 | 0.3 | -0.9 | -0.9
O=C(NCCc1ccccc1)C1CCN(C(=O)c2ccc([N+](=O)[O-])cc2)CC1 | 0.2 | -0.8 | 4.7 | 0.9* | 0.7
CCN1CCN(c2cc(C)c3cc(NC(=O)c4ccc5c(c4)OCO5)ccc3n2)CC1 | 0.0 | -0.1 | 5.3 | -1.1 | -1.9
Cn1c(=NC(=O)c2ccccc2[N+](=O)[O-])sc2cc(S(C)(=O)=O)ccc21 | 2.2 | 4.3* | 12.4* | -0.3 | 5.5
O=C(O)Cc1sc(-c2ccc(Cl)cc2)nc1-c1ccccc1 | -1.0 | 0.1 | -1.2 | -1.1 | -0.3
SMILES | DAX1 inh-1 | DAX1 inh-2 | hgDAF-12 ag | ssDAF12 agonist | hcDAF12 agonist
O=C(CSc1nnc(-c2ccccc2)n1-c1ccc(Cl)cc1)Nc1ccc2cn[nH]c2c1 | / | -1.2 | -1.4 | -1.6 | -2.4
COc1ccc2[nH]c3c(c2c1)CCN[C@]31C(=O)N(c2ccccc2)c2ccccc21 | / | -0.5 | 1.3 | -0.6 | -3.0
COc1ccc(Nc2cc(C)nc3nc(C)nn23)cc1Cl | 4.6* | -0.7 | -2.1 | -0.9 | -0.5
CC(C)c1ccc(/C=N/NC(=O)c2c(Cl)cnn2C)cc1 | -0.6 | 3.1 | 13.2* | 0.0 | 1.3
CN1CCCN(C(=O)CSc2nnc(-c3cccnc3)n2C2CCCCC2)CC1 | / | 2.3 | -2.9 | -0.9 | 2.7
CCOc1ccccc1NC(=O)c1cc2ccccc2oc1=O | 2.3 | 0.1 | 0.6 | -0.7 | 1.4
O=C(O)c1ccc(N/N=C/c2c[nH]c3ccccc23)cc1 | -4.7 | 0.1 | -0.3 | -0.1 | 5.8*
CC1CC(c2ccccc2)n2nc(NC(=O)c3ccco3)nc2N1 (centres undefined) | -0.3 | -0.1 | 0.2 | -1.1 | -1.6
O=C(O)c1ccc(CS(=O)(=O)c2cccc(C(F)(F)F)c2)o1 | 4.5* | 0.4 | -0.9 | -0.7 | -0.7
Cc1cc(C(=O)Nc2ccc(Cl)c(Cl)c2)n(-c2ccccc2)n1 | / | -0.9 | 0.4 | -0.8 | -0.7
COc1ccc(C2NCCc3c2[nH]c2ccccc32)cc1CSc1nc2ccccc2s1 (centres undefined) | -0.1 | 0.6 | 2.0 | 0.5 | 5.7*
COc1ccc(-c2nnc(SCC(=O)Nc3cc(C)on3)n2N)cc1OC | -0.5 | -0.5 | 0.1 | -0.3 | -2.0
O=C(CSc1nc2ccccc2n1Cc1ccccc1)NN=C/C=C/c1ccccc1 | / | 0.3 | -1.4 | -1.5 | 0.1
COC(=O)Cc1ccc2c3ccccc3n(C)c2c1 | 0.7 | -0.3 | 3.9 | -1.2 | 5.8*
CCC[C@H]1[C@@H](NC(=O)c2ccc(C)cc2)CC[C@@]23CCCN2C(=O)CCC[C@@H]13 | / | / | 1.2 | -1.7 | -3.5
Clc1ccc(NCc2cccnc2)cc1 | 0.7 | -0.1 | 0.3 | -1.3 | -2.1
COc1ccc(S[C@]2(C(=O)N3CCN(c4ncccn4)CC3)CC(=O)N(c3ccsc3)[C@@H]2c2ccc(OC)cc2)cc1 | / | -1.2 | 3.4 | -1.0 | -2.8
CCOC(=O)C1(Cc2ccccc2)CCN(Cc2ccccc2[N+](=O)[O-])CC1 | / | -0.9 | -0.9 | -1.8 | -0.2
O=C1C(=NO)CCc2ccccc21 | 1.9 | -2.1 | 0.8 | 1.3* | 4.8
C=CCCC1CN(Cc2ccc(OC)cc2)S(=O)(=O)c2c(NCc3cc(OC)c(OC)c(OC)c3)cccc2O1 (centres undefined) | / | -3.9 | -2.8 | -1.6 | -4.1
COc1ccccc1NC(=O)N(C)C[C@H]1OCc2cn(nn2)CCCC(=O)N([C@H](C)CO)C[C@@H]1C | / | 0.1 | -1.4 | -0.7 | -0.9
O=C(COC(=O)c1c(F)cccc1Cl)NCC1CCCCC1 | 1.1 | 0.1 | 11.1* | -0.9 | -0.1
COc1cccc(/C=N/NC(=O)CCn2c3ccccc3c3ccccc32)c1 | 2.5 | 0.1 | 4.6 | 1.4* | 0.6
CCN(CC)C(=O)CC[C@@H]1CC[C@]2(CCCN(Cc3ccc(Cl)cc3)C2)O1 | / | 0.6 | -1.6 | -0.8 | -1.6
CSc1nc(O)c(C(c2cccc([N+](=O)[O-])c2)c2c(O)nc(SC)[nH]c2=O)c(=O)[nH]1 | 1.1 | -0.5 | -0.1 | 0.7 | 6.0*
Cn1c(NNC(=O)CCC2CCCCC2)cc(=O)n(C)c1=O | 0.8 | -0.8 | 2.5 | -1.0 | 0.1

Source: PubChem (The Scripps Research Institute Molecular Screening Center)
